CYP2C9 inhib: human CYP2C9 inhibition; 96,000 compounds, 20% hits; AID 777; inhibition, % at 5 µM; CYP2C9 Supersomes, luciferin-H conversion, luminescence; P11712;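 active means blocking of liver enzyme CYP2C9 beyond about 50% at 5 µM, limit read from the data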
CYP2C19 act: activators of human cytochrome P450 2C19 | AID 1025 | recombinant CYP2C19, luciferin-H EGE luminescence; active compounds read high; 0 = fully inhibited enzyme, 1 = untreated enzyme | activation factor at 5 µM | P33261 | 96,000 tested, under 10 active;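 active means activation factor of at least 2 at 5 µM in the primary screen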;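 further: 0 = wells with 2.5 mM tranylcypromine and 1 = vehicle-only wells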
PTK2B oligo ant: blocks oligomerization of human Pyk2 in cells | Q293 cells, Pyk2 FERM NanoBiT luminescence; active compounds read low | Q14289 | 99,000 compounds, 0.83% hits | z-score (the deposit names both 25 µM and 10 µM);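 active means Z-score of -3 or lower, scaled per plate to the spread of control and sample wells; inactive means z-score above -3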;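 further: negative z-score means lost luminescence so less FERM oligomerization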
Target sequence (Q14289 whole entry, looked up): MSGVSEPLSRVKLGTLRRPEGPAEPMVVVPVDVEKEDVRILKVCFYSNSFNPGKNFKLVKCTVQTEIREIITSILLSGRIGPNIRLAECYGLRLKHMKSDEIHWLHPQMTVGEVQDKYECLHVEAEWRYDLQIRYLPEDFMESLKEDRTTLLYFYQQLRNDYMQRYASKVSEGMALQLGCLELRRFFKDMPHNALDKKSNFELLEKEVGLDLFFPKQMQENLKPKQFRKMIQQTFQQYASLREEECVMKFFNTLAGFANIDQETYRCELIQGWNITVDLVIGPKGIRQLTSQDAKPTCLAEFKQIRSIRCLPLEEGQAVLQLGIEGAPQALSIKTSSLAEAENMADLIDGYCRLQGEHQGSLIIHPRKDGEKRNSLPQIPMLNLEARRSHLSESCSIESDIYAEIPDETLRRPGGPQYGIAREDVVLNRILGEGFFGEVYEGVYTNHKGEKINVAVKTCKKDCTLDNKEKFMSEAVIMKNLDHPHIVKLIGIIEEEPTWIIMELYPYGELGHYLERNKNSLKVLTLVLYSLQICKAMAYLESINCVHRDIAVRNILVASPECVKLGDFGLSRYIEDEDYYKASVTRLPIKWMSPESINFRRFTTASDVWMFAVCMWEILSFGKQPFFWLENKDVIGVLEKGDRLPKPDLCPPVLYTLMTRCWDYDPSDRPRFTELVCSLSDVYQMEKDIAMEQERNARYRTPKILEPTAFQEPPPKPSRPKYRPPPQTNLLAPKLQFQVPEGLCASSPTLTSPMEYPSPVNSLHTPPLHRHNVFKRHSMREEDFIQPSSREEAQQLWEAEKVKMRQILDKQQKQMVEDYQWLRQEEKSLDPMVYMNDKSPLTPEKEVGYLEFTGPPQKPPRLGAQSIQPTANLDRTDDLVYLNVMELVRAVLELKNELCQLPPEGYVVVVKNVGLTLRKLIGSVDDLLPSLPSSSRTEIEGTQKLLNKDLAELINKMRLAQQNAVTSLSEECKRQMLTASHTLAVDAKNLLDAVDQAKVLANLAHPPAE
CYP2C19 inhib: blocks human cytochrome P450 2C19 | P33261 | CYP2C19 Supersomes, luciferin-H EGE luminescence, 30 min | 96,000 compounds, 21% hits | inhibition, % at 5 µM;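 active means CYP2C19 inhibition above a set limit at 5 µM in the primary screen, cut at about 50% in these data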;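 further: plate controls were negative control wells for no effect and 2.5 mM tranylcypromine positive control for full effect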
Cav32 inh: inhibitors of human Cav3.2 T-type calcium channel; AID 449739; Cav3.2-expressing cells, Fluo-4 calcium fluorescence FDSS; active compounds read low; O95180; B-score at 10 µM; 100,000 compounds, 4% hits;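 active means single-dose well whose peak fluorescence ratio is a statistical outlier from its plate by either plate-standardised score or position-corrected B-score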
CYP2C9 activ: CYP2C9 (human) activation; 96,000 compounds, 1.4% hits; AID 1024; recombinant CYP2C9, luciferin-H conversion, luminescence; active compounds read high; factor 1 = untreated enzyme, 0 = blocked; activation factor at 5 µM;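 active means activation factor of 2 or more for CYP2C9 at a 5 µM dose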;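 further: 0 = sulfaphenazole-blocked wells and 1 = vehicle-only wells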
* hit, by the source's call; x = no result shown. Hits are enriched below; roughly 27% of the tested compounds scored in any of these assays.

SMILES | CYP2C9 inhib | CYP2C19 act | PTK2B oligo ant | CYP2C19 inhib | Cav32 inh | CYP2C9 activ
C[C@H](NC(=O)c1ccccc1Cl)C(=O)OC(C(=O)Nc1cc(C(F)(F)F)ccc1Cl)c1ccccc1 (some centres not stated) | 14 | 0.8 | -1.9 | 20 | -8.4* | 0.9
COC(=O)c1c(NC(=O)CCCC(=O)O)sc2c1CCC2 | -20 | 1 | 0.23 | 0 | 1.8 | 1.2
COc1[nH]c(/N=C/c2ccccc2)c(C#N)c1C#N | 75* | 0.8 | -0.44 | 15 | -5.9* | 0.3
N=c1oc2c3c4c(cc2cc1C(=O)Nc1ccccc1)CCCN4CCC3 | 7 | 0.9 | -0.57 | 11 | -11* | 0.9
CC(C)(C)c1ccc(C(=O)CSc2n[nH]c(=O)[nH]c2=O)cc1 | 53* | 1 | 0.23 | 2 | 0.043 | 0.5
OCCN1CCN(c2ncnc3ccc(Br)cc23)CC1 | -1 | 1.1 | x | -9 | x | 1
CC1(C)Cc2ccccc2-c2n[nH]c(=S)n21 | 53* | 0.7 | 2.3 | 26 | x | 0.5
O=C(CSc1nc2cc(Cl)ccc2s1)N1CCN(C(=O)c2ccco2)CC1 | 86* | 0.1 | 1.8 | 86* | -1.9 | 0.1
Cc1cc(C(=O)CSc2nc3ccccc3c(=O)n2C)c(C)n1Cc1ccc2c(c1)OCO2 | 85* | 0.2 | 0.07 | 76* | -0.3 | 0.2
Cc1cc(C(F)(F)F)nc(SCC(=O)Nc2cc(C)on2)n1 | 0 | 0.5 | -0.75 | 52* | 1.4 | 1
COc1ccccc1CNc1nc2nc(C)c(Cl)c(=O)n2[nH]1 | 61* | 1 | -0.33 | 2 | 0.2 | 0.4
COc1ccc(C(=O)N2CCCCC2)cc1S(=O)(=O)Nc1ccccc1 | 33 | 0.8 | 0.89 | 19 | 0.96 | 0.7
CCN(CC)S(=O)(=O)c1ccc(C(=O)N2CCCCC2)cc1 | 70* | 0.8 | 0.21 | 18 | 0.21 | 0.3
Cc1ccc(S(=O)(=O)Cc2ccc(C(=O)N3CCN(Cc4ccccc4)CC3)o2)cc1 | 92* | 0.6 | x | 41 | x | 0.1
COc1ccc(CCNC(=O)c2cc3sc(Cl)cc3n2C)cc1OC | 74* | 0.3 | x | 69* | x | 0.3
CCC1(c2cccc(Cl)c2)NC(=O)N(Cc2cc(C(=O)OC)c(C)o2)C1=O (configuration not stated) | 0 | 0.4 | 0.02 | 62* | -5.5* | 1
O=C(Nc1ccc2c(c1)OCCO2)c1cc2sccc2n1Cc1ccc(F)cc1 | 78* | 0.4 | -3.1* | 60* | -1.9 | 0.2
COc1ccc(CC(=O)N2CC(=O)N(CCc3ccccc3)C(=O)C2)cc1 | 0 | 0.7 | 0.16 | 26 | 0.32 | 1
Cc1nc(N2CCN(C(=O)COc3ccccc3)CC2)c2c(C)c(C)sc2n1 | 93* | 0.6 | -0.9 | 36 | -4* | 0.1
CCOc1ccccc1NC(=O)CSc1nnnn1Cc1ccccc1 | 7 | 0.6 | -0.67 | 40 | -2.6 | 0.9
CC(C)C1=NN(C(=O)c2ccccc2)C(O)(C(C)(C)C)C1 (configuration not stated) | 5 | 0.8 | 2.1 | 16 | x | 0.9
C=C(C)Cn1c(NCCOC)nc2c1c(=O)[nH]c(=O)n2C | x | x | 0.66 | x | -0.76 | x
Cn1nc(-c2ccc(Cl)cc2)c2cc(C(=O)N3CCCC3)sc21 | 37 | 0.5 | x | 48 | 0.27 | 0.6
CC(c1ccco1)N(C(=O)c1ccc(Cl)s1)c1ccccn1 (configuration not stated) | 59* | 0.1 | x | 89* | 0.1 | 0.4
COc1ccccc1CC(=O)Nc1ccc(-c2noc(COc3cccc(C)c3C)n2)cc1 | 63* | 0.8 | x | 25 | -1.1 | 0.4
SMILES | CYP2C9 inhib | CYP2C19 act | PTK2B oligo ant | CYP2C19 inhib | Cav32 inh | CYP2C9 activ
CN1CCN(CC(=O)Nc2ccc(Cl)cc2Cl)CC1 | -2 | 0.5 | 0.88 | 50 | 0.37 | 1
Cn1cccc1CNCc1ccccc1Cl | 2 | 0.6 | 0 | 38 | -1.5 | 1
O=C1CC(c2cccc(Cl)c2)CC(O)=C1C=NCCCO (configuration not stated) | -170 | 0.9 | -0.58 | 11 | 0.26 | 2.7*
CCCCN(CC)Cc1ccc(CNC(=O)Nc2ccc(OCC)cc2)o1 | 12 | 1 | 2.4 | 4 | -1.6 | 0.9
COc1cccc(CNC(=O)C2CCCN(S(=O)(=O)c3c(C)n[nH]c3C)C2)c1 (configuration not stated) | 21 | 0.8 | -0.75 | 18 | 1 | 0.8
CC(C)Cn1c(N)c(C(=O)COC(=O)c2ccc3ccccc3n2)c(=O)n(C)c1=O | x | x | 0.72 | x | 1.5 | x
CS(=O)(=O)N(Cc1ccc(Cl)cc1)c1ccc(C(=O)N2CCN(c3ccccc3)CC2)cc1 | 98* | 0.1 | 0.51 | 91* | -2.8 | 0
Cc1ccc(-n2nc(C)c(NS(=O)(=O)c3ccccc3)c2C)cc1C | 96* | 0.6 | -0.97 | 42 | -1.8 | 0
CC(=O)N1CCc2cc(Br)cc(S(=O)(=O)N3CCCCCC3)c21 | -41 | 0.6 | -1 | 37 | 1.6 | 1.4
C=CCNS(=O)(=O)CC12CCC(CC1=O)C2(C)C (configuration not stated) | -4 | 0.9 | -1 | 6 | 0.29 | 1
CCCc1cc(=O)[nH]c(SCc2ccc(Cl)cc2)n1 | 72* | 0.1 | -0.55 | 86* | -0.44 | 0.3
CN(C)CCOC(C)(c1ccccc1)c1ccccn1 (configuration not stated) | x | x | x | x | -0.15 | x
CCN(CC)CCC(c1ccc2c(c1)OCO2)c1c(O)cc(OC)cc1OC (configuration not stated) | x | x | x | x | -0.22 | x
COC(=O)c1ccccc1NC(=O)CN1CCC(NC(=O)c2ccc(C)cc2)CC1 | 67* | 0.1 | -0.65 | 88* | -0.29 | 0.3
CCOC(=O)CSC1=C(C#N)C(c2ccc(Cl)cc2)CC(=O)N1 (configuration not stated) | 98* | 0 | x | 96* | -0.38 | 0
COc1ccc(-c2noc(CCCC(=O)NCCc3ccccc3)n2)cc1OC | 48 | 0.5 | 0.74 | 47 | -0.22 | 0.5
O=C(Nc1cccc(F)c1)C1CCN(C(=O)c2ccccc2Cl)CC1 | 44 | 0.5 | 0.34 | 45 | 0.77 | 0.6
CCOC(=O)Nc1nnc(-c2ccc(OC)c(OC)c2)s1 | -28 | 1 | -0.32 | -1 | 0.064 | 1.3
COCCn1nnnc1C(c1cc2cc(C)cc(C)c2[nH]c1=O)N1CCN(c2ccccc2F)CC1 (configuration not stated) | 78* | 0.7 | 0.35 | 35 | -0.57 | 0.2
C#Cc1ccc([C@@H]2C=C(C(=O)O)O[C@H](OCc3ccc(CO)cc3)C2)cc1 | x | x | x | x | 0.63 | x
Cc1cc(C)nc(SCC(=O)Nc2ccc(N3CCOCC3)c(Cl)c2)n1 | 52* | 0.6 | 0.82 | 36 | x | 0.5
COc1ccccc1CNC(=O)c1ccc(NS(=O)(=O)c2c(C)noc2C)cc1 | 78* | 0.9 | -0.49 | 12 | -1.6 | 0.2
CCOc1ccc(N2C(=O)/C(=C/c3cc(OC)c(OC)c(OC)c3)N(CC(=O)OC)C2=S)cc1 | 42 | 0.5 | -2.5 | 54* | 0.34 | 0.6
